Our source for the Potency and Z-AUC values is PubChem BioAssay (NCATS).

Records with an inconclusive call do not appear. Calls of active or inactive are those of the source. Unless noted, calls follow the shape of the dose curve; as a rule, active = well fitted curve in the direction sought with a large enough effect; inconclusive = small, poorly fitted or top-dose-only effect, or another doubt; inactive = no such curve, though single readings can be large; an effect the other way counts as inactive or inconclusive.

Assay [1] has as its system Zika virus NS2B-NS3 protease. Briefly: Primary screen GU AMC qHTS for Zika virus inhibitors (AID 1347154).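 Also: 0% = no-inhibitor control and -100% = no-enzyme control; nearly all actives have a fitted effect of over 70% in size.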 Summed up: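 Fluorogenic AMC-substrate cleavage by noncovalent NS2B-NS3 protease complex (25 nM, pH 8.0 Tris buffer with Tween 20) followed for 15 minutes at room temperature (~20% conversion). Percent inhibition from ex340/em450 signal change, fitted by 4-parameter Hill equation.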
(Quantitative high-throughput screening tests each substance at several concentrations.)

Assay [2] can be described thus: qHTS to identify inhibitors of the type 1 interferon - major histocompatibility complex class I in skeletal muscle: primary screen against the NCATS Mechanism Interrogation Plate v5.0 (MIPE) Libary (AID 1347411).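 Also: plate controls were vehicle for no effect and reference inhibitor for full effect; nearly all actives have a fitted effect of over 65% in size.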 In outline: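 Seed engineered human myoblasts (HLA-B HiBit) in medium without dexamethasone containing 4 ng/ml IFN-beta; after 1 hr add compound titrations (top 46 uM final). Incubate 24 hrs at 37 C, lyse 10 min with HiBiT reagent, read luminescence.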

A short description of assay [3]: Primary qHTS for small molecule stabilizers of the endoplasmic reticulum resident proteome: Secreted ER Calcium Modulated Protein (SERCaMP) assay (AID 1508630). Also: % is scaled to controls: 0 for no effect and ±100 for the full control effect. Summed up: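 The SH-SY5Y reporter protocol was run at 3 concentrations up to 38.3 uM (primary) or 11 concentrations (follow-up): 16 h compound, 100 nM thapsigargin for 4 h, then extracellular luciferase luminescence.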

Assay [4] is described as follows: Primary qHTS for inhibitors of nuclear receptor binding SET domain protein 2 (NSD2) in an isogenic RCH-ACV NSD2 p.E1099K mutant (9B) (AID 1645876). Also: potency is read from the fitted curve at half-maximal effect; nearly all actives have a fitted effect of over 70% in size.
Assay [5] can be described thus: Primary qHTS for inhibitors of nuclear receptor binding SET domain protein 2 (NSD2) in an RCH-ACV wild type WT cells (2C) (AID 1645877). Also: potency is read from the fitted curve at half-maximal effect; nearly all actives have a fitted effect of over 70% in size.
The target in assay [6] is Glutathione peroxidase 1 (Homo sapiens) (UniProt P07203). Briefly: Primary qHTS Assay for Inhibitors of Recombinant Selenoprotein Glutathione Peroxidase 1 (GPX1) (AID 1845191). Also: nearly all actives have a fitted effect of over 65% in size. In outline: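 NADPH consumption tracked by fluorescence at 340/450 nm between t=0 and t=15 min, room temperature. Final mix: 10 nM GPX1, 100 nM glutathione reductase, 1 mM GSH, 0.5 mM NADPH, 0.5 mM cumene hydroperoxide, 0.01% BSA; 30 min compound–enzyme preincubation.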
Glutathione peroxidase 1 (Homo sapiens), sequence (P07203 whole entry, looked up): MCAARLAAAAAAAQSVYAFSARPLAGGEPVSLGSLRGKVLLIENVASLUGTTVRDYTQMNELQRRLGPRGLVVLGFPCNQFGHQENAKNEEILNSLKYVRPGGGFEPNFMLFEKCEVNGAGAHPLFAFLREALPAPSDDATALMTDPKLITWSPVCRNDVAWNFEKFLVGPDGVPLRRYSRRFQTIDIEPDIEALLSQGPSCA

The target of assay [7] is Phospholipid hydroperoxide glutathione peroxidase GPX4 (Homo sapiens) (UniProt P36969). Briefly: Primary qHTS Assay for Inhibitors of Recombinant Selenoprotein Glutathione Peroxidase 4 (GPX4) (AID 1845192). Also: series mostly up to about 50 µM; % is scaled to controls: 0 for no effect and ±100 for the full control effect; nearly all actives have a fitted effect of over 65% in size. The note with it: outcome: dose series up to 50 µM unless noted. In outline:
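NADPH consumption followed by fluorescence at 340/450 nm, t=0 and after 15 min at room temperature. Reaction started with cumene hydroperoxide (0.5 mM final) after 30 min compound–GPX4 preincubation; final 200 nM GPX4, 100 nM GR, 1 mM GSH, 0.5 mM NADPH.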

A short description of assay [8]: qHTS drug screen for cell cycle checkpoint inhibitors in PARPi-resistant BRCA-mutant ovarian cancer cell lines. (AID 1963452; calls by dose curve). The note with it: PEO1/OlaR viability, CellTiter-Glo luminescence, 96 h, stronger effect = lower value. In outline: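 PEO1, PEO4 and PEO1/OlaR ovarian cancer cells, 600 per well, exposed 96 h at 37C to a dilution series. Viability read by CellTiter-Glo luminescence, normalized to DMSO and empty wells; activity summarized as Z-AUC.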

Phospholipid hydroperoxide glutathione peroxidase GPX4 (Homo sapiens), sequence (P36969 whole entry, looked up): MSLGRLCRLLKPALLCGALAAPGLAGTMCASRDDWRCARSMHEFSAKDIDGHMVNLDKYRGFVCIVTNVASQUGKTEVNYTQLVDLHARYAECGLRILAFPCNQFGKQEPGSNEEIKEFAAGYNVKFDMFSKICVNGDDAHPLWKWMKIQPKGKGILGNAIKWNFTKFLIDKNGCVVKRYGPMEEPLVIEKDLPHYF

With `COc1ccc2c(c1)CC[C@@H]1[C@@H]2CC[C@]2(C)[C@@H](NCCCCCCN3C(=O)C=CC3=O)CC[C@@H]12`, the Potency entry in assay [1], in assay [2], in assay [3], in assay [6] and in assay [7] was “inactive” throughout. Moreover, the Potency in assay [4] was 13.2 µM (active); in assay [5], 5.25 µM (active). Moreover, the results for the Z-AUC in assay [8], in assay [8] (measured here: PEO1 parental Z-AUC) and in assay [8] (measured here: PEO4 Z-AUC) were 0.11 (inactive), 0.00217 and 0.205, respectively.
